Tests used:
Experiment in all cases: DAPPL (digital affinity profiling via proximity ligation, sequencing); 10 mM Tris-HCl pH 7.5, 50 mM NaCl, 1 mM DTT, 4% glycerol, room temperature, 30 min; GST-TFs on glutathione beads, 16-mer random dsDNA library, 0.1% formaldehyde crosslink after washing; high values mean tight binding
Conditions in all cases: protein: recombinant; tags: N-terminal GST; dsDNA, one strand shown
[1] = target: T1, FLI1 (Homo sapiens, UniProt Q01543 1-452)
T1 sequence: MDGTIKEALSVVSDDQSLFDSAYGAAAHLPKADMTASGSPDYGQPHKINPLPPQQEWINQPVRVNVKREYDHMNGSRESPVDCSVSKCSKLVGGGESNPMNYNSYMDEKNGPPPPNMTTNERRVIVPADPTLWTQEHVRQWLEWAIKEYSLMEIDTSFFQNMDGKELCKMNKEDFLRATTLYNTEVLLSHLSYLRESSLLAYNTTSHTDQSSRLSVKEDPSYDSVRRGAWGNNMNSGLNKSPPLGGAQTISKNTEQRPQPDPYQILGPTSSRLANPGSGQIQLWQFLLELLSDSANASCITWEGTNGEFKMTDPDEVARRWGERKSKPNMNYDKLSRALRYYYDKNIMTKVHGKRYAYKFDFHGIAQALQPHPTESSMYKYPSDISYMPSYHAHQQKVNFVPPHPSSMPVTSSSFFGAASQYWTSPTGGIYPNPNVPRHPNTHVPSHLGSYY
Summary of the method: (§1)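 Human transcription factors were made in yeast as GST fusions, captured on glutathione beads and barcoded with DNA. With a tag-only sample included, the pool was incubated with 200 nmole of a random double-stranded 16-mer DNA library in Tris/NaCl/DTT/glycerol buffer at room temperature for 30 min, then crosslinked with 0.1% formaldehyde after washing, ligated by proximity, amplified and sequenced. For binding signal, each hexamer's read frequency for a factor is divided by its frequency for the tag-only sample.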

[2] = target: T2, ELK1 (Homo sapiens, UniProt P19419 1-428)
T2 sequence: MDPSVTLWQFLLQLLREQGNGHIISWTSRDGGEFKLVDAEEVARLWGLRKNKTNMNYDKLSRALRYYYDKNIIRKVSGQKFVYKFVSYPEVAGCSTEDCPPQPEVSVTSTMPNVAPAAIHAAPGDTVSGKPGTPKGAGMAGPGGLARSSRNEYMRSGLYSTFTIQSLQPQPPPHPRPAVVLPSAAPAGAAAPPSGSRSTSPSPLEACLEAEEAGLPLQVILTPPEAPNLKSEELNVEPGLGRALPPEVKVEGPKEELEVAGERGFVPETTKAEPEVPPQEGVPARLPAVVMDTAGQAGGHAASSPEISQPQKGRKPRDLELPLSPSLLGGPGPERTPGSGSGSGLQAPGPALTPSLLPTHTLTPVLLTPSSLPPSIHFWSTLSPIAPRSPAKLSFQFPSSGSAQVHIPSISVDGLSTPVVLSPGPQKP
Summary of the method: as §1

[3] = target: T3, GABPA (Homo sapiens, UniProt Q06546 1-454)
T3 sequence: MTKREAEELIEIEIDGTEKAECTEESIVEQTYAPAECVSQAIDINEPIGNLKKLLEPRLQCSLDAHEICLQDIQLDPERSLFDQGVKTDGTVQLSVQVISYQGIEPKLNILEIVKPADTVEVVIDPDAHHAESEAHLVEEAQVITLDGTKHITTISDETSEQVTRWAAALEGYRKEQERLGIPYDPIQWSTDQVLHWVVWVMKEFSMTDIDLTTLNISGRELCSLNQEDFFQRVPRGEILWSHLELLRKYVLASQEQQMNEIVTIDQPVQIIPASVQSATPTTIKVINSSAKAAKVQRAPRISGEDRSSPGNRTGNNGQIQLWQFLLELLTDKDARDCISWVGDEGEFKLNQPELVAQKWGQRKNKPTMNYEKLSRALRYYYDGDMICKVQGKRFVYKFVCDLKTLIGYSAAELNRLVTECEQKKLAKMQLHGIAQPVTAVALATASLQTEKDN
Summary of the method: as §1

[4] = target: T4, ERG (Homo sapiens, UniProt P11308 1-479)
T4 sequence: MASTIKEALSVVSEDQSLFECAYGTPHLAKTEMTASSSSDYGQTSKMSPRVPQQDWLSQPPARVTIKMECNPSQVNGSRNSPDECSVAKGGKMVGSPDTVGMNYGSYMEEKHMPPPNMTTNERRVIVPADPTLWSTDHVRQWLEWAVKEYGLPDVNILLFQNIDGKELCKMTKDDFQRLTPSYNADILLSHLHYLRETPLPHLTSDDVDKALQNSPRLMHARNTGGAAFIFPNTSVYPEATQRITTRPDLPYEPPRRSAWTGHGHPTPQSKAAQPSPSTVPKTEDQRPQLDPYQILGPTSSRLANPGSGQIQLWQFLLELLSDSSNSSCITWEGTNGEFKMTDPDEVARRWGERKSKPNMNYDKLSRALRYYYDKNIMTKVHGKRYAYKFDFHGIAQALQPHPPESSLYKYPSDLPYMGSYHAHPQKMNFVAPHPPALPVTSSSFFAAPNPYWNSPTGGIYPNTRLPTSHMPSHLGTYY
Summary of the method: as §1

[5] = target: ELF1 (Homo sapiens, UniProt P32519 1-619)
Summary of the method: as §1

[6] = target: T5, EHF (Homo sapiens, UniProt Q9NZC4 1-300)
T5 sequence: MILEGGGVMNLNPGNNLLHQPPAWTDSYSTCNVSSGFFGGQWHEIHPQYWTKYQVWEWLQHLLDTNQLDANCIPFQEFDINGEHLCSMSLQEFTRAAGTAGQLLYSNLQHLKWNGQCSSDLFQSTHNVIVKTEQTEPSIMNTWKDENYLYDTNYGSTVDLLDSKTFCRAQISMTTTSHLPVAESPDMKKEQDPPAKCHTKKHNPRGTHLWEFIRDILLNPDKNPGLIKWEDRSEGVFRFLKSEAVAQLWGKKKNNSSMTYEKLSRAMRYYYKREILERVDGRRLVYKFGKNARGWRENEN
Summary of the method: as §1

[7] = target: SPI1 (Homo sapiens, UniProt P17947 1-270)
Summary of the method: as §1

[8] = target: SPIB (Homo sapiens, UniProt Q01892 1-262)
Summary of the method: as §1

[9] = target: T6, ELK3 (Homo sapiens, UniProt P41970 1-407)
T6 sequence: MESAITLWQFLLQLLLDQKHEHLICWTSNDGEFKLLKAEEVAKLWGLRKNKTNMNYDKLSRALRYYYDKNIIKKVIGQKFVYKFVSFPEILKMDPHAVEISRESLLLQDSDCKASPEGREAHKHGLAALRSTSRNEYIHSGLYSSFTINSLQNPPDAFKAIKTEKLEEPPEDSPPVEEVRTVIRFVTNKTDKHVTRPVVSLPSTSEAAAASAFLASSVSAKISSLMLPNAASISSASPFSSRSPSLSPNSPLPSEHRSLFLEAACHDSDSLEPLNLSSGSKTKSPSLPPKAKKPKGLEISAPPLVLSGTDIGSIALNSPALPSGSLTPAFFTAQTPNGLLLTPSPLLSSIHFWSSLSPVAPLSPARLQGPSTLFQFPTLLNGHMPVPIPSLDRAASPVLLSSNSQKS
Summary of the method: as §1

SPIB, sequence (Q01892 whole entry): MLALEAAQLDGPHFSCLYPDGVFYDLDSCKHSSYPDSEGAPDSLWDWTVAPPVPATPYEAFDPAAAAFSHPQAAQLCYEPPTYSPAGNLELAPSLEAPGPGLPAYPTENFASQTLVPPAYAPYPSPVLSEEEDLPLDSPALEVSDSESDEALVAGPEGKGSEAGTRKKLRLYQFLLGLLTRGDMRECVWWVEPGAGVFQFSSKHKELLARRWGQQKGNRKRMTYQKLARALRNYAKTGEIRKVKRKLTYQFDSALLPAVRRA
ELF1, sequence (P32519 whole entry): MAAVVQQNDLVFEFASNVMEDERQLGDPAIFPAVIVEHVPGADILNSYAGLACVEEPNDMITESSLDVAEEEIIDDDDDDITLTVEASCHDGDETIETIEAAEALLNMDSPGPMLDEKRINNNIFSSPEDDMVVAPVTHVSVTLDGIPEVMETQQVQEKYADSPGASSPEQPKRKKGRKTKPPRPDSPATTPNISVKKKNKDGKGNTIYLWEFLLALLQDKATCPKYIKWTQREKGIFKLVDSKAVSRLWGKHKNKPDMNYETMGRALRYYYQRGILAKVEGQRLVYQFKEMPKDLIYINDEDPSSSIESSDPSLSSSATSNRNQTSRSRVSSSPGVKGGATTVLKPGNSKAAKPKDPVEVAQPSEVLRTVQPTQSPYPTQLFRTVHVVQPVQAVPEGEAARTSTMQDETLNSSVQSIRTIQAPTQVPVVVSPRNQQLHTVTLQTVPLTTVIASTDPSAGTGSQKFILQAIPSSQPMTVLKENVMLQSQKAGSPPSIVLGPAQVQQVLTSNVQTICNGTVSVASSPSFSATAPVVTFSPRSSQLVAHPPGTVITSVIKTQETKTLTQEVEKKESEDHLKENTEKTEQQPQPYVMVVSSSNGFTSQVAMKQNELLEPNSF

AAGCTG was tested, and the binding signal [1] was 1.21 fold enrichment (6-mer frequency, TF over GST control), the binding signal [2] was 1.24 fold enrichment (6-mer frequency, TF over GST control) and the binding signal [3] was 1.16 fold enrichment (6-mer frequency, TF over GST control). The binding signal [4] was 1.13 fold enrichment (6-mer frequency, TF over GST control), the binding signal [5] was 1.16 fold enrichment (6-mer frequency, TF over GST control) and the binding signal [6] was 1.08 fold enrichment (6-mer frequency, TF over GST control). For the same sequence, the binding signal [7] was 1.03 fold enrichment (6-mer frequency, TF over GST control), the binding signal [8] was 1.14 fold enrichment (6-mer frequency, TF over GST control) and the binding signal [9] was 1.08 fold enrichment (6-mer frequency, TF over GST control).
